Growth data for 39 compounds are collected here from PubChem BioAssay (NCI).

Compounds without any hit were thinned out: in the full panel of roughly 83,000, 20% have a hit.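 Negative percent growth values reflect cell death: -40 means 40% of the cells present at the start died, and -100 means all died.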 Unmarked numbers belong to inactive results. Active and inactive are the calls of the source. Rule for the calls: active = growth percent below 10; inactive = the rest.

The subject of this experiment is HL-60(TB) leukemia. The experiment is described as follows: NCI-60 one-dose screen, 48 h (100 = growth as untreated, 0 = no growth, -100 = all killed). Particulars: 10 µM unless noted.
For `COc1cc2c(Nc3ccc(Br)cc3F)ncnc2cc1OCC1CCN(C)CC1`, the growth is 0.964% (active).

Turning to `N#CCCc1c[nH]c2ccccc12`, the growth is 99.3%.

Regarding `COc1ccc(C(=O)/C=C/c2c(Cl)c3c(c(OC)c2Cl)OCC(=O)N3)cc1`, the growth was 13.8%.

Regarding `COc1ccc(/C=C\c2cc(OC)c(OC)c(OC)c2)cc1OC(=O)c1cccc(Cn2cc(CCOC(=O)[C@H](N)Cc3cn(C)c4ccccc34)nn2)c1`, the growth was -42.7% (active).

Take `Cn1c(N)c(N=Cc2ccccc2)c(=O)n(C)c1=O`: the growth is 86.1%.

On to `CCN(CC)C(=O)C1(C)CCCC2(C)c3cc(OC(C)=O)ccc3CCC12` (centres undefined), for which the growth was 71.2%.

In the case of `O=C(O)c1cccc2c1-c1ccccc1C2=O`, the growth is 106%.

Take `N#C/C(=C\c1ccccn1)c1nc2cc(Cl)ccc2s1`: the growth is 52%.

Turning to `O=C(NC(Cc1ccc(O)cc1)C(=O)N=Nc1c(O)[nH]c2ccccc12)c1ccccc1` (centres undefined), the growth was 101%.

Turning to `CC(=O)Nc1ccc(-n2c(O)c(/C=N/NC(=O)Cc3ccccc3Nc3c(Cl)cccc3Cl)sc2=S)cc1`, the growth is 99%.

Consider `CCOC(=S)Sc1ccc([N+](=O)[O-])cc1[N+](=O)[O-]`, for which the growth is -25.6% (active).

For the compound `Cc1cc(=O)oc2cc(OCc3nn4c(Nc5nc6ccccc6s5)c(-c5ccccc5)nc4s3)ccc12`, the growth was 93.1%.

On to `CCN(CC)CCC(=O)c1ccc(OC)c2ccccc12`, for which the growth is 44.2%.

For `COc1ccc(NC(=O)CSc2nc(-c3ccc(OC)c(OC)c3)cc(-c3cc(OC)c(OC)c(OC)c3)n2)cc1`, the growth is 115%.

On to `COc1ccc(OC)c(/C=C/C(=O)N/N=C/c2ccc(Cl)cc2)c1`, for which the growth is 20.1%.

Turning to `O=C(O)c1ccc([N+](=O)[O-])cc1S(=O)(=O)O`, the growth was 108%.

Regarding `CCN1CCN(Cc2ccc(NC(=O)c3nc4ccc5[nH]ncc5c4c4c3CCCC4)cc2C(F)(F)F)CC1`, the growth is -59% (active).

As for `COc1ccc(C2CC(n3nnnc3-c3ccccc3)=NN2)cc1` (centres undefined), the growth is 4.11% (active).

As to `CCC(C)Nc1ccc(N)cc1` (centres undefined), the growth is -9.29% (active).

In the case of `COc1cc(/C=C\C(C)=N\Nc2ccccc2)ccc1O`, the growth is 3.74% (active).

For the compound `CCN(Cc1ccccc1)c1ccc(C=O)cc1`, the growth was 85.2%.

As to `CC(=O)CC(C)(C)c1ccc(Cl)cc1`, the growth is 69.9%.

With `CC1=CC=C(NC(=O)/C=C/c2ccccc2)CC1Nc1nccc(-c2cccnc2)n1` (centres undefined), the growth is -0.0857% (active).

As to `O=C(Nc1cccc(-n2cc(-c3ccncc3)c(-c3ccc(O)c(Cl)c3)n2)c1)c1cccc(C(F)(F)F)c1`, the growth is 13.3%.

As for `COc1ccc2nc(-c3cc(-c4cc(OC)c(OC)c(OC)c4)n[nH]3)[nH]c2c1`, the growth was -38.7% (active).

For the compound `CCN1C(=O)N(CC)C2C1NN=c1s/c(=C3\C(=O)N(CCc4ccccc4)c4ccccc43)c(=O)n12` (centres undefined), the growth was -46.1% (active).

As to `CC(NC(=O)c1ccccc1)C(=O)Nc1ccccc1` (centres undefined), the growth is 107%.

In the case of `Cc1cccc(C[C@H](NC(=O)Nc2ccc(Cl)cc2F)C(=O)N[C@@H]2C(=O)N3C[C@H](OC(=O)CCN(C)C)C[C@H]3C(=O)N3CCCC[C@H]3C(=O)N[C@@H](C)C(=O)N3C[C@H](C)C[C@H]3C(=O)O[C@H]2C)c1`, the growth is 16.3%.

In the case of `CC(=O)OC1Oc2cc(C)c(C)cc2-c2oc(=O)c(-c3ccc(F)cc3)cc21` (centres undefined), the growth was 12.5%.

With `CCC/C(=N/NC(N)=O)c1ccco1`, the growth was 76.8%.

In the case of `N#Cc1nc(-c2ccc(Cl)cc2)cc(-c2ccc(Nc3nc(N4CCCCC4)nc(N4CCCCC4)n3)cc2)c1N`, the growth was 99.2%.

Take `CCN(CC)c1nc(SCC(=O)Nc2nc3ccc(C)cc3s2)nc(-c2ccccc2)c1C#N`: the growth was 96.5%.

As to `CC1NC(=S)NC(=O)/C1=C/c1cc(=O)oc2c1ccc1ccccc12` (centres undefined), the growth is 102%.

For `COc1cc2nc(SCc3cc(OC)c(OC)c(OC)c3)n(-c3ccccc3OC)c(=O)c2cc1OC`, the growth was -16% (active).

As to `c1ccc(Cc2ccccc2)cc1`, the growth is 112%.

For the compound `CC[C@]1(O)C[C@@H]2CN(CCc3c([nH]c4ccccc34)[C@@](C(=O)OC)(c3cc4c(cc3OC)N(C)[C@H]3[C@@](O)(C(=O)OC)[C@H](OC(=O)CCCBr)[C@]5(CC)C=CCN6CC[C@]43[C@@H]65)C2)C1`, the growth is -21.2% (active).

`CCCCC(=O)OC1CCCCC1C` (centres undefined): the growth was 117%.

Regarding `Cc1cccc(-c2nc(Nc3ccc4ncsc4c3)c3ccccc3n2)n1`, the growth is 62.5%.

Take `O=C(NC1CCCCC1)c1ccc(Nc2ncnc3c2cnn3-c2ccccc2)cc1`: the growth is 106%.
